Sfp PPTase inh – qHTS Assay for Inhibitors of Bacillus subtilis Sfp phosphopantetheinyl transferase (PPTase) | hit rate 3.5% among 310,000 | 4'-phosphopantetheinyl transferase ffp (Bacillus subtilis), Q9F4F7 | Potency, µM, inactives show largest response in the series, negative = inhibition, actives largely listed as inhibitors | AID 1490, 2009 | Biochemical Sfp PPTase activity, qHTS;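 also: the enzyme is Sfp with the accession as filed and its product quenches rhodamine fluorescence; 0% = enzyme reaction without inhibitor and -100% = no enzyme wells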
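After 15 min at room temperature with compound, 15 nM Sfp received 5 uM rhodamine-CoA plus 12.5 uM BHQ-2-ybbR (50 mM Hepes pH 7.6, 10 mM MgCl2). Rate came from the fluorescence difference over 30 min, ex 525/em 598 nm.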
G9a block – qHTS Assay for Inhibitors of Histone Lysine Methyltransferase G9a; AID 504332, 2011; Potency, µM (top dose mostly 102 µM), without a hit: at the top dose activity, negative = inhibition, hits mostly inhibitors; hit rate 8.8% among 350,000; G9a H3K9 monomethylation, AlphaScreen, 2 h; Histone-lysine N-methyltransferase EHMT2 (Homo sapiens), Q96KQ7; also: % is scaled to controls: 0 for no effect and ±100 for the full control effect; nearly all actives have a fitted effect of over 75% in size
Target sequence (Q96KQ7 913-1193 limits assumed): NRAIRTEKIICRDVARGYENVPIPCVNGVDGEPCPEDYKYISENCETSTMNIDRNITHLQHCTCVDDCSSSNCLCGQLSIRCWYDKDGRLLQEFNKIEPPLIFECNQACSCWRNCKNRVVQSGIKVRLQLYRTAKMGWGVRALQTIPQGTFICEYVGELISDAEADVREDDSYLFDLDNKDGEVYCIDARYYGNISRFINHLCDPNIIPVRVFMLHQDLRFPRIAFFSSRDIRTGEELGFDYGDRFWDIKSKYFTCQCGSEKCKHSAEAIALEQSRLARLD
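Readings reflect AlphaScreen signal from monomethyl-H3K9 antibody detection. HMT at 20 nM; substrate b-H3K9 500 nM; cofactor SAM 20 uM; 2 h RT reaction; compounds tested as titrations in qHTS with 15 min preincubation.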
ALOX12 inh – Primary qHTS assay for inhibitors of human arachidonate 12S-lipoxygenase (ALOX12): Round 2. Potency, µM (highest dose often 108 µM), inactives show at the highest dose activity change, negative = inhibition, hits mostly inhibitors. Polyunsaturated fatty acid lipoxygenase ALOX12 (Homo sapiens), P18054. purified 12hLO, xylenol orange hydroperoxide absorbance. hit rate 1.1% among 580,000; also: % is scaled to controls: 0 for no effect and ±100 for the full control effect
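Hydroperoxide product was detected by ferrous iron/xylenol orange as the 573 to 405 nm absorbance ratio. Arachidonic acid at 40 uM (final) was turned over for 30 min at room temperature by 150 nM human 12hLO, pH 7.0 Hepes buffer, after 15 min compound preincubation.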
VDR inhibitor – Inhibitors of the vitamin D receptor (VDR): qHTS; hit rate 0.93% among 400,000; VDR-SRC2-3 peptide fluorescence polarization, 2 h; Potency, µM, inactives show max response, negative = inhibition, hits mostly inhibitors; also: % is scaled to controls: 0 for no effect and ±100 for the full control effect
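FP read-out; VDR + SRC2-3 coactivator peptide; 23 nl compound by pintool; 2 h RT incubation; reagents held at 4 deg C, protected from light.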
GRP78 ERSR act – qHTS for Inducers of the Endoplasmic Reticulum Stress Response (ERSR) in Human Glioma: qHTS | U87-MG GRP78 promoter luciferase reporter, 16 h | Potency, µM, without a hit: at the top dose activation, hits mostly activators | hit rate 0.02% among 420,000 | AID 602332, 2012; also: series mostly up to about 76 µM; % of control where 0% means no effect; nearly all actives have a fitted effect of over 35% in size
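ERSR induction read as luciferase luminescence (Bright-Glo, 10 min at room temperature) in stably transfected human U87-MG glioma cells exposed to compounds for 16 h, using GRP78 as sensor.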
The depositor's hits bear a star; ? = inconclusive; . = no result given; [ ] = dose if it differs, or a comment. Many of the other results were omitted from the sample, so hits are more common in it than they were. Calls follow the shape of the dose curve; as a rule, active = well fitted curve in the direction sought with a large enough effect; inconclusive = small, poorly fitted or top-dose-only effect, or another doubt; inactive = no such curve, though single readings can be large; an effect the other way counts as inactive or inconclusive. Potency is read from the fitted curve at half-maximal effect.

SMILES	Sfp PPTase inh	G9a block	ALOX12 inh	VDR inhibitor	GRP78 ERSR act
Cc1ccc(NC(=O)c2cc(-c3ccco3)on2)cc1C	?	50µM*	?	7%	5%
Oc1ccccc1/C=N/Nc1nc2ccccc2o1	11%	.	-6%	-8%	-2%
O=C(NC(Cc1ccccc1)C(=O)N1CCN(c2ccccc2O)CC1)c1ccccc1 (stereo not drawn)	.	50µM*	-1%	2%	-4%
CC1CCN(CCOc2cccc(Br)c2)CC1	?	7.9µM*	-33%	-14%	-1%
CN(C)C(=O)c1cc(Br)c(Br)s1	.	.	10%	.	.
Cc1ccc(N/N=C/c2ccc(C)s2)cc1	.	.	56µM*	.	.
CCOc1cccc(OCCn2c(-c3ccc(OC)cc3)nc3ccccc3c2=O)c1	.	.	0%	.	.
CCC(C)c1ccccc1N1CC(C(=O)Nc2ccc(S(=O)(=O)N3CCOCC3)cc2)CC1=O (stereo not drawn)	.	50µM*	-12%	14%	-2%
COc1ccc(Cc2nnc(NS(=O)(=O)c3ccc(Cl)cc3)s2)cc1OC	-18%	32µM*	?	1%	-2%
CCCCOc1ccc(C(=O)CCN2CCOCC2)cc1	?	22µM*	-23%	32µM*	-12%
O=C(O)c1[nH]c2ccccc2c1NS(=O)(=O)c1ccc(F)cc1	7%	71µM*	12%	-4%	2%
O=C(NC1CCCN(c2cc(-c3ccc(F)cc3)[nH]n2)C1)c1ccc(F)c(F)c1 (stereo not drawn)	.	.	7%	.	.
Cc1ccc(C)c(N2CCN(C(=O)c3ccc(N4CCOCC4)c([N+](=O)[O-])c3)CC2)c1	-14%	45µM*	-1%	-2%	2%
O=S1(=O)CC(N2CCCC2)CN1Cc1cn(Cc2cccc(Cl)c2)nn1 (stereo not drawn)	.	.	0%	.	.
O=C(NC(=S)Nc1ccccn1)c1ccc(-c2ccccc2)cc1	3%	45%	32µM*	1%	-2%
Cc1occc1-c1nnc(SCCCC(=O)c2ccc(F)cc2)n1C	50µM*	50µM*	-24%	-8%	0%
O=C(O)c1ccc2cccnc2n1	-59%	35µM*	?	9%	-2%
Cc1ccc(OCCSc2ncnc3nc[nH]c23)cc1	-10%	40µM*	22%	-11%	-1%
N#CC1=C2C=CC=CN2CC1=O	?	4µM*	?	6%	-3%
CN(Cc1ccccc1F)C(C(=O)NC1CC1)c1ccccc1 (stereo not drawn)	.	.	30%	.	.
CC1=C(C(=O)OC(C)C)C2(O)C(=O)c3ccccc3C2(O)N1 (stereo not drawn)	-17%	6%[59 µM]	0%	?	2%
CCc1nc(NC(=O)C[C@H]2NC(=O)c3ccccc3NC2=O)sc1C	.	.	9%	.	.
CCCNc1ccc2nnc(CC)n2n1	.	.	49%	.	.
CCCC(C)NC(=O)c1cccc(C#N)c1 (stereo not drawn)	.	.	-13%	.	.
Clc1cccnc1-c1cc(NCc2ccccn2)nc2[nH]ccc12	.	.	111%	.	.
SMILES	Sfp PPTase inh	G9a block	ALOX12 inh	VDR inhibitor	GRP78 ERSR act
NC(=S)N/N=C\c1ccc(-c2cccc(Cl)c2Cl)o1	-17%	-45%	?	-14%	3%
CCCCSc1nc2c(c(=O)[nH]c(=O)n2C)n1CCCC	.	.	-19%	.	.
CCN1CCN(c2ccc(S(=O)(=O)N3CCCCC3)cc2NC(=O)Cc2ccc(Cl)c(Cl)c2)CC1	.	40µM*	.	-16%	-5%
Cc1cccc(-c2nc(SCC(=O)NCC3CCCO3)c3c(=O)n(C)c(=O)n(C)c3n2)c1 (stereo not drawn)	.	6%[59 µM]	-15%	1%	-1%
CCN(CC)c1ccc(/C=N/N2CCN(Cc3ccccc3Cl)CC2)c(O)c1	-1%	11µM*	5%	1%	9%
C/C(=C1/SC(=S)N(CCC(=O)O)C1=O)c1ccc(O)cc1	-28%	7%[12.7 µM]	40µM*	6%	0%
COc1ccc(C(=O)N2CCN(Cc3ccc4c(c3)OCO4)CC2)cc1OC	?	8.9µM*	?	1%	-3%

Screens: PubChem BioAssay, National Center for Advancing Translational Sciences (NCATS)
